From PubChem BioAssay AID864 (The Scripps Research Institute Molecular Screening Center, 2007)
Some of the results follow. Values without a mark were called inactive. Activity calls are given as the source filed them. Cut-off read from the data, not from the text of the source: active = activation above about 8.4%; inactive = the rest.

These molecules were tested against Galanin receptor type 2 (Homo sapiens) (UniProt O43603) (assay: GALR2 agonists, retest of hits, confirmation, cell-based (AID 864;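 note: 0% = buffer-only vehicle wells and 100% = full reference agonist response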)). Conditions: GALR2-expressing cells, agonist activation; at 5.6 µM; active compounds read high.
Chain of Galanin receptor type 2 (Homo sapiens) (O43603 whole entry, looked up): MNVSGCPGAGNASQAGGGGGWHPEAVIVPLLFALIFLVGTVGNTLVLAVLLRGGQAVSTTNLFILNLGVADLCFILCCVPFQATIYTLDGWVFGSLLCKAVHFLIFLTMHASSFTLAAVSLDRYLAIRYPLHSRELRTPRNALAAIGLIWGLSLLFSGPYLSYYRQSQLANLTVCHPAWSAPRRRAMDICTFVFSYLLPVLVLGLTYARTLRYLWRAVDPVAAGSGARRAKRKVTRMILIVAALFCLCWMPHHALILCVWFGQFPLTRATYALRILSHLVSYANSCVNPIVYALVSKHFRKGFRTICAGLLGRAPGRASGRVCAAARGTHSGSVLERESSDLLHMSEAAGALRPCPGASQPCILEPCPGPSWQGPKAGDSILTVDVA

SMILES	activation
CC(=O)Oc1ccc(C(C)=O)c2c1OCCO2	-0.99%
CCCOc1ccc(C(=O)C(CCC(CNCC)C(=O)c2ccc(OCCC)cc2)CNCC)cc1 (stereo unspecified)	16% (active)
COc1ccccc1N1N=C(c2cccs2)CC1c1ccccc1 (stereo unspecified)	6.34%
Fc1ccc(N2N=C(c3cccs3)CC2c2ccco2)c(F)c1 (stereo unspecified)	1.22%
CC1(C)CC(=O)C=C(NCCN2CCNCC2)C1	-1.05%
O=C(NC(=S)Nc1ccc(NC(=O)c2cccs2)cc1)c1ccc([N+](=O)[O-])cc1	-0.89%
O=[N+]([O-])c1ccccc1SNc1ccccn1	-0.89%
COc1ccc(C(=O)CN2C(=O)NC(C)(c3ccc(C)cc3)C2=O)cc1OC (stereo unspecified)	-0.91%
CCOc1ccc2nc(Nc3nc4ccc(NC(C)=O)cc4s3)sc2c1	27.5% (active)
CC(=O)N(Cc1cccs1)C1CCOC(C)(C)C1 (stereo unspecified)	-1%
C=CCN(CC=C)S(=O)(=O)c1ccc(C(=O)Nc2nc3c(s2)CCc2ccccc2-3)cc1	2.82%
Cc1ccc(CCC(=O)Nc2ncc(Cc3cc(Cl)ccc3Cl)s2)o1	7.28%
COc1ccc(Nc2oc(-c3ccccc3Cl)nc2C#N)cc1	2%
CCN(C(=O)CSc1ncn[nH]1)c1cccc2ccccc12	-1.13%
COc1cc(SC#N)ccc1N=Cc1c(C)[nH]n(-c2ccc(C)cc2)c1=O	7.97%
Cc1csc(NC(=O)c2ccc(-c3ccc(Cl)cc3Cl)o2)n1	-0.78%
Cc1ccc(Cc2c(C)nc3nc(SCC(=O)NCCN4CCOCC4)nn3c2C)cc1	-0.11%
CC/C(C)=N/Nc1nc2sc3c(c2c(=O)[nH]1)CC(C)(C)OC3	-0.45%
O=C1COc2ccc(NC(=O)N3CCN(c4ccc(F)cc4)CC3)cc2N1	-0.98%
Cn1c(=O)oc2cc(S(=O)(=O)N3CCC(C(=O)Nc4ccc(OC(F)(F)F)cc4)CC3)ccc21	1.24%
COC(=O)c1ccc(NC(=O)C(C)N2C(=O)c3ccccc3C2=O)cc1 (stereo unspecified)	-0.71%
COCCN(CCOC)S(=O)(=O)c1ccc(C(=O)Nc2nc3c(s2)CCc2ccccc2-3)cc1	5.93%
O=c1oc2cc(O)ccc2cc1-c1ccc(F)cc1	2.23%
OC(COc1cccc2ccccc12)CN1CCN(c2ccccn2)CC1 (stereo unspecified)	-0.28%
CCOc1ccc(C(O)Cn2c(=N)n(CCN3CCCCC3)c3ccccc32)cc1 (stereo unspecified)	-0.63%
C=CCn1c(Oc2ccc(C(=O)OC)cc2)nc2c1c(=O)n(C)c(=O)n2C	0.25%
